Results taken from PubChem BioAssay (NCATS).
Several values for one entry are separate records, joined by “and”; a condition that tells them apart may be missing. Equal entries are not always repeated. Unmarked numbers belong to inactive results. Calls come from the whole dose curve; as a rule, active = well fitted activation curve with a large enough effect; inconclusive = small, poorly fitted or top-dose-only effect; inactive = flat fitted curve, though single readings scatter.

Each compound was assayed against Peroxisome proliferator-activated receptor alpha (Homo sapiens) (UniProt Q07869) (assay: qHTS assay for small molecule agonists of the peroxisome proliferator-activated receptor alpha (PPARalpha) signaling pathway (AID 651778; note: % of control where 0% means no effect)). Conditions: PathHunter PPARalpha complementation, chemiluminescence, 6 h; stronger effect = higher value.
Sequence of Peroxisome proliferator-activated receptor alpha (Homo sapiens) (Q07869 whole entry, looked up): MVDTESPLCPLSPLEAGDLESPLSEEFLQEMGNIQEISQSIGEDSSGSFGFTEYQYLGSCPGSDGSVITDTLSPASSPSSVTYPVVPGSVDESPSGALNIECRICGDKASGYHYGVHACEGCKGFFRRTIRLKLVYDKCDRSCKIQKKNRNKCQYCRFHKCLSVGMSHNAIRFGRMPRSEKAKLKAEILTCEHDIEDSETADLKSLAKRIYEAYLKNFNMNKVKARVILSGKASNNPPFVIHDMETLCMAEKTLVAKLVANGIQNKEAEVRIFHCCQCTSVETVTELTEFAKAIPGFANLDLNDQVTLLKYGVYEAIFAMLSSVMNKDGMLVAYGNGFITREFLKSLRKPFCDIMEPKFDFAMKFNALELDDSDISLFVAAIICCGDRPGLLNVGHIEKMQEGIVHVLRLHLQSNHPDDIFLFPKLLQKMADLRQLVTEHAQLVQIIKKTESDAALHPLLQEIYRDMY
In short: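 Cells plated at 2,000/well and held overnight at 37 C, 5% CO2, then compound added by pin tool for 6 hr; after PathHunter detection reagent and 60 min at room temperature, chemiluminescence from enzyme complementation was read.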
With OC[C@H]1O[C@@H]2O[C@H]3[C@H](O)[C@@H](O)[C@@H](O[C@H]4[C@H](O)[C@@H](O)[C@@H](O[C@H]5[C@H](O)[C@@H](O)[C@@H](O[C@H]6[C@H](O)[C@@H](O)[C@@H](O[C@H]7[C@H](O)[C@@H](O)[C@@H](O[C@H]8[C@H](O)[C@@H](O)[C@@H](O[C@H]1[C@H](O)[C@H]2O)O[C@@H]8CO)O[C@@H]7CO)O[C@@H]6CO)O[C@@H]5CO)O[C@@H]4CO)O[C@@H]3CO the max response was -4.97%.
CCCCCCCCCCCCCC(=O)OC(C)C showed a max response of -1.44%.
In the case of COc1cc([C@H]2Oc3cc([C@H]4Oc5cc(O)cc(O)c5C(=O)[C@@H]4O)ccc3O[C@@H]2CO)ccc1O, the max response is reported as -8.58%.
COc1ccc(C(Cl)=C(c2ccc(OC)cc2)c2ccc(OC)cc2)cc1 gave a max response of -4.66%.
C#C[C@]1(O)CC[C@H]2[C@@H]3CCC4=Cc5oncc5C[C@]4(C)[C@H]3CC[C@@]21C gave a max response of -4.33%.
With C/C=C/c1ccc(O)c(OC)c1 the max response was -4.52% and -2.32%.
With COc1ccc(C(=O)c2ccccc2)c(O)c1 the max response was 1.86% and -0.894%.
For O=C(O)c1ccc(S(=O)(=O)N(Cl)Cl)cc1, the max response was 7.46%.
With C=C[C@@]1(C)CC(=O)[C@]2(O)[C@@]3(C)[C@@H](O)CCC(C)(C)[C@@H]3[C@H](O)[C@H](OC(C)=O)[C@@]2(C)O1 the max response was 0.227%.
CCOc1ccccc1C(N)=O showed a max response of -1.03%.
For Oc1c(Cl)cc(Cl)c(Cl)c1Cc1c(O)c(Cl)cc(Cl)c1Cl, the max response was 1.56% and 1.87%.
For NCCNc1cccc2ccccc12, the max response was -2.74% and -3.34%.
For CN(C)C(=O)Nc1ccc(Cl)c(Cl)c1, the max response was 0.591%.
In the case of CCCN(CCC)S(=O)(=O)c1ccc(C(=O)O)cc1, the max response is reported as -6.45% and -0.148%.
CC(C)(C)CC(C)(C)c1ccc(O)c(-n2nc3ccccc3n2)c1 gave a max response of 12.6%.
In the case of CCCCCCCCCCCCCCCCO, the max response is reported as 0.0651%.
CCCCC(CC)COC(=O)c1ccc(N(C)C)cc1 (configuration not stated) was tested, and the max response was 0.44% and -4.46%.
CC1(C)OC[C@@H]2O[C@@]3(C(=O)O)OC(C)(C)O[C@H]3[C@@H]2O1 showed a max response of -1.9%.
CCOc1ccc(NC(C)=O)cc1 was tested, and the max response was -5.21% and -4.18%.
Work on CCCCOC(=O)CC(CC(=O)OCCCC)(OC(C)=O)C(=O)OCCCC yielded a max response of 5.65%.
CCCCCCCC/C=C\CCCCCCCCN gave a max response of 0.202%.
Compound NC(=O)c1ccccc1O has a max response of 4.04%.
